# Compound activity (PubChem BioAssay)
# The list is not random: actives were taken first. Their share in the collection is about 5.4%.
# SMARCA2 activ = increases SMARCA2 function in MMTV reporter cells; MG213 cells, MMTV-luciferase reporter, dexamethasone, overnight; activation, % at 9.1 µM; actives 1% (n = 370,000); in the data active = activation above about 7.8%
# M18AAP inhibitor = PfM18AAP enzyme inhibition. recombinant PfM18AAP, H-Glu-NHMec fluorogenic cleavage. inhibition, % at 7.35 µM. actives 1.2% (n = 290,000);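 active = inhibition above the campaign mean inhibition over all tested compounds plus 3 SD, cut at about 28% in these data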
# JMJD2C inh = inhibitors of human GASC-1 (JMJD2C) demethylase; Q9H3R0; GST-JMJD2C(1-420) H3K9me3 demethylation, DELFIA europium; inhibition, % at 2.35 µM; actives 0.069% (n = 330,000);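 active = more than half of a compound's replicate wells show inhibition beyond 50%, single wells judged on their own value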;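 also: signal counts dimethyl H3K9 product captured on neutravidin plate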
# Target sequence (Q9H3R0 1-420 limits assumed): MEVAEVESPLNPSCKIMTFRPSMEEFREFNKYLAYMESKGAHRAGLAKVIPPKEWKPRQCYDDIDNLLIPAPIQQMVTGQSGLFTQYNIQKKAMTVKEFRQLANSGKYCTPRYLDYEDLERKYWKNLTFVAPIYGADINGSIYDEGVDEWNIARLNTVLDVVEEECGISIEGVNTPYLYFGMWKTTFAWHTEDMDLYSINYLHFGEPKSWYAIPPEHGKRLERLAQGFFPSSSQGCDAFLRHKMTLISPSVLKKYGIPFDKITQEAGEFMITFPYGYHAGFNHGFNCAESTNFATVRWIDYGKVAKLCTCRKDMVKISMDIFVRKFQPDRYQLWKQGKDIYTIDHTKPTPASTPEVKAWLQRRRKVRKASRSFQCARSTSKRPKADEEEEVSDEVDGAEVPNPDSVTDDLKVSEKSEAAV
# beta cell repl = inducers of beta-cell replication in MIN6 cells; proliferation, % at 10 µM; actives 0.29% (n = 330,000); MIN6 cells proliferation, ATPlite luminescence, 48 h; cells starved in 0.2% serum; 100% = growth in 10% serum;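 active = compounds whose signal lies at least 3.5 SD above the mean of all wells on their plate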
# ALR inh = inhibitors of human sulfhydryl oxidase ALR. P55789. actives 3.8% (n = 290,000). inhibition, % (concentration not given with the values). AID 485317. purified ALR, DTT oxidation, H2O2 HRP-luminol luminescence;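 active = mean replicate inhibition above about 79%, with every replicate also reaching it, limit read from the data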
# Exocytosis inh = lytic granule exocytosis inhibition; TALL-104 LAMP-1 surface exposure, flow cytometry; cells stimulated with thapsigargin and PMA; actives 0.66% (n = 360,000); inhibition, % at 10 µM;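 active = inhibition above about 55%, limit read from the data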
# A number is an active result; . = inactive; ? = inconclusive; / = no result given.
SMILES,SMARCA2 activ,M18AAP inhibitor,JMJD2C inh,beta cell repl,ALR inh,Exocytosis inh
COCCn1c(SCC(=O)OCc2ccccc2)nc2c1c(=O)[nH]c(=O)n2C,.,/,.,.,98.3,.
CC1=C(C(=O)N2CCOCC2)CC(CC(=O)NCCCCc2ccccc2)C(=O)N1Cc1ccc(C(C)(C)C)cc1 (configuration not stated),.,/,/,/,/,.
O=[N+]([O-])c1cccc(CSc2ncnc3ccccc23)c1,.,.,.,.,99,.
COc1ccc2nc(S(=O)Cc3ncc(C)c(OC)c3C)[nH]c2c1 (configuration not stated),.,.,.,.,97.6,.
Cc1ccc(SCC(=O)c2ccc(CC(=O)O)s2)cc1,.,.,.,.,/,.
O=C(N[C@@H](Cc1ccccc1)c1nc2ccccc2[nH]1)c1ccc([N+](=O)[O-])cc1,.,/,/,/,/,/
O=C(Nc1ccccc1)c1c(F)c(F)c(F)c(F)c1F,.,.,.,.,.,.
O=C(NNC(=O)c1ccccc1-c1ccccc1C(=O)O)c1cccc([N+](=O)[O-])c1,.,.,.,.,.,.
O=C1c2c([N+](=O)[O-])cc([N+](=O)[O-])cc2S(=O)N1Cc1ccccc1 (configuration not stated),.,52.3,.,.,.,.
Fc1cccc(F)c1/C=N/N1CCOCC1,7.9,.,.,.,.,.
COc1cc(OC)c(C2Nc3cccc4cccc(c34)N2)c(OC)c1,.,.,.,.,?,75.6
CC1=C(c2ccccc2)CCC1=O,.,/,.,.,/,80.5
Cc1ccc2nc(-c3cccc(Cl)c3)c(Cc3ccccc3C(F)(F)F)n2c1,.,/,/,/,/,/
Nn1c(Nc2ccccc2)nc2sc3c(c2c1=O)CCCC3,.,.,.,.,81,.
CC(=O)N1[C@H](CO)[C@@H](c2ccccc2)[C@@H]1CN(C(=O)c1ccc(F)cc1)C(C)C,.,/,/,/,/,/
Cn1c(SCC(=O)N/N=C/c2cccs2)nc2ccccc21,.,.,.,.,.,.
CCn1c(N)c(C(=O)NCc2ccc3c(c2)OCO3)sc1=S,/,.,.,.,99,.
COC(=O)c1cc(-c2cc(Cl)ccc2OC)c(=O)n2c1CCC2,.,/,/,/,/,/
COc1ccc(S[C@]2(C(=O)N3CCN(C(C)=O)CC3)CC(=O)N(C(=O)/C=C/c3ccccc3)[C@@H]2c2ccc(OC)cc2)cc1,.,/,/,/,/,/
CCn1c(C)nc2cc(C(=O)NNC(=S)Nc3ccc(Cl)cc3)ccc21,.,.,.,.,87.1,.
COc1ccccc1OCCn1nc2ccccc2c1OC,.,/,/,/,/,.
CCOC(=O)c1nnn(CC(=O)N2N=C(c3ccccc3)CC2c2ccccc2)c1C(=O)OCC (configuration not stated),.,.,.,.,/,.
CCCc1cc(C(=O)Nc2ccc(C(C)=O)cc2)no1,.,.,.,.,.,.
Cc1ccc(-c2nc3ccccc3nc2Cl)cc1,.,.,.,.,91,.
COc1ccc(N=c2scc(-c3ccc(OC)cc3)n2CCO)cc1,.,.,.,.,86,.
SMILES,SMARCA2 activ,M18AAP inhibitor,JMJD2C inh,beta cell repl,ALR inh,Exocytosis inh
COC(=O)/C(=N/Nc1ccccc1)N1CCCc2ccccc21,.,.,.,.,/,.
O=C(Nc1ccc(Cl)c(Cl)c1)Nc1ccccc1C(=O)O,.,.,.,.,97.7,.
Nc1nnc(N2CCCCC2)s1,.,.,.,.,91,.
Cc1ccc2nc(-c3ccc(C#N)cc3)c(Cc3cccc(F)c3)n2c1,.,/,/,/,/,/
COc1ccc(N2CC(C(=O)Nc3ccc(S(=O)(=O)Nc4nccs4)cc3)CC2=O)cc1 (configuration not stated),.,.,.,.,.,.
O=C1CNC(=S)N1CCc1ccc(O)c(O)c1,.,69,.,.,100,.
Cc1ccc(-n2nc3cc(C)c(N)cc3n2)cc1,.,.,.,.,.,.
CC(C)C[C@@H]1COc2cc(N3CCSCC3)ccc2S(=O)(=O)N1C,.,/,/,/,/,/
C=CCOc1ccc(C(c2c(O)nc(SC)[nH]c2=O)c2c(O)nc(SC)[nH]c2=O)cc1,.,/,.,.,90,.
COc1cc(/C=N/NC(=O)CSc2cc(C)c(Br)cc2C)ccc1O,.,.,.,.,.,.
N/C(=N\C(=O)OCc1ccccc1)N(Cc1ccccc1)C(C#CC1=CCCCC1)Cc1ccccc1 (configuration not stated),.,/,/,/,/,/
C#CCN(C[C@H]1[C@H](OC(=O)NCCCCCC)[C@H](OC(=O)NCCCCCC)CN(C(=O)OC(C)C)N1C(=O)OC(C)C)S(=O)(=O)c1ccc(C)cc1,.,/,/,/,/,/
COc1cc2c(cc1OC)-c1cc(Nc3ccc(N(C)C)cc3)nc(=O)n1CC2,7.8,.,.,.,99,.
CCOC(=O)c1[nH]c(C)c(C(=O)N2CCCC(Nc3ccc(C)c(C)c3)C2)c1C (configuration not stated),.,.,.,.,99,.
Cc1noc(NS(=O)(=O)c2ccc(NC(=O)c3oc4ccc(Cl)cc4c3C)cc2)c1C,.,.,.,.,98,.
COC(=O)[C@]12C[C@H](CC(=O)NCCCCc3ccccc3)C(=O)N(CCC3=CCCCC3)C1=C[C@H](C(C)C)O[C@@H]2C1CC1,.,/,/,/,/,/
O=c1cc(CN2CCN(c3ccc(F)cc3)CC2)nc2sccn12,.,.,.,.,98,.
CC(=O)Nc1ccc(SC[C@H](CC(C)C)N2CCN(CC(C)C)CCC2=O)cc1,.,/,.,.,98,.
CCN(CC)S(=O)(=O)c1cccc(-c2nnc(SCc3nc4ccccc4s3)o2)c1,.,.,.,.,.,.
O=C(NNC(=S)NC(=O)c1ccccc1)c1cccnc1,.,.,.,.,98,.
Cc1nc2c(Cl)cc(Cl)cc2[nH]1,.,.,.,.,.,.
O=C(C1CCN(S(=O)(=O)c2cccs2)CC1)N1CCN(c2ccccc2)CC1,.,.,.,.,84,.
COC(=O)c1cc(-c2cccc(OCc3ccccc3)c2)c(=O)n2c1CCC2,.,/,/,/,/,/
O=C(NC(=S)N1CCN(c2ccc(O)cc2)CC1)c1cccs1,.,31,.,.,99,.
Cc1oc(-c2ccccc2F)nc1CS(=O)CC(=O)NCc1cccs1 (configuration not stated),.,.,.,.,100,.
O=[N+]([O-])c1ccc(NC2CCN(Cc3ccccc3)CC2)c([N+](=O)[O-])c1,.,.,.,.,.,.
N=C1/C(=C\c2ccc(OC(=O)c3ccc(F)cc3)cc2)C(=O)N=C2SC(N3CCOCC3)=NN12,.,.,.,.,95,.
O=C(CSc1nccn1Cc1ccco1)Nc1ccc(F)cc1,.,.,.,.,99.1,.
O=C(CSCC(=O)N1CCOCC1)Nc1nc(-c2ccc3c(c2)OCO3)cs1,.,.,.,.,97.4,.
COc1ccccc1/C=C/CN1CCN(Cc2ccc(C)o2)C(CCO)C1 (configuration not stated),.,.,.,.,.,.
